About 79,000 compounds went through this panel and 15% of them were active in at least one assay; those are over-represented in the sample as a whole. Calls of active or inactive are those of the source. Cut-off read from the data, not from the text of the source: active = growth inhibition above about 70%; inactive = the rest.
Legend:
[1] = NCI Yeast Anticancer Drug Screen. Data for the rad50 strain (AID 155);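 note: 0% = growth of vehicle-only cultures of the same strain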; settings: S. cerevisiae rad50 strain growth inhibition, hits give high values
Procedure, shortened: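 Inhibition values express reduced yeast growth in compound-treated cultures relative to vehicle-treated controls.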

[2] = NCI Yeast Anticancer Drug Screen. Data for the mec2-1 strain (AID 157); settings: S. cerevisiae mec2-1 strain, hits give high values
Procedure, shortened: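 Cells of the genetically defined mec2-1 yeast strain are incubated with test compound. Inhibition of growth is calculated against vehicle-treated controls.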

[3] = NCI Yeast Anticancer Drug Screen. Data for the sgs1 mgt1 strain (AID 161);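 note: 0% = growth of cultures given vehicle only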; settings: S. cerevisiae sgs1 mgt1 strain, hits give high values
Procedure, shortened: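 Read-out: growth inhibition vs vehicle controls. Cells: mutant yeast strain deficient in DNA damage repair.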

[4] = NCI Yeast Anticancer Drug Screen. Data for the cln2 rad14 strain (AID 165);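 note: 0% = growth equal to vehicle treated cultures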; settings: S. cerevisiae cln2 rad14 strain, hits give high values
Procedure, shortened: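 The screen exposed genetically defined yeast (cln2 rad14) to test compounds and scored growth inhibition relative to vehicle-treated controls.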

[5] = NCI Yeast Anticancer Drug Screen. Data for the bub3 strain (AID 167); settings: S. cerevisiae bub3 mutant strain, hits give high values
Procedure, shortened: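 Steps: expose the mutant yeast strain to compound; grow alongside vehicle-treated cultures; measure growth; express inhibition against the vehicle cultures.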

[6] = NCI Yeast Anticancer Drug Screen. Data for the mlh1 rad18 strain (AID 175); settings: S. cerevisiae mlh1 rad18 strain growth inhibition, hits give high values
Procedure, shortened: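 Compound-treated yeast growth, normalised to vehicle controls. Strain bears defined DNA repair mutations.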

[7] = at 5.0 µM (retest, dose inferred, filed as 0.5)
[8] = at 50.0 µM (retest, dose inferred, filed as 5.0)

Measured: growth inhibition

CN(C)CC[N+](C)(C)Cc1ccc(C[N+](C)(C)CC[N+](C)(C)Cc2ccc(CCl)cc2)cc1
inactive: [1]; [7] 0% | [1]; [8] 0% | [2]; [7] -39% | [2]; [8] -1% | [3]; [7] -1% | [3]; [8] 2% | [4]; [7] 1% | [4]; [8] 2% | [5]; [7] -6% | [5]; [8] 2% | [6]; [7] -1% | [6]; [8] -1%
active: [1]; at 50.0 µM 99% | [2]; at 50.0 µM 98% | [3]; at 50.0 µM 97.9% | [4]; at 50.0 µM 96% | [5]; at 50.0 µM 97.8% | [6]; at 50.0 µM 98.7%

CC(=O)NNc1nc(C)c(C(=O)NNC(=O)C(=O)Nc2c(C)cccc2C(C)C)s1
inactive: [1]; [7] 3% | [1]; at 50.0 µM 43.1% | [2]; [7] 1% | [2]; at 50.0 µM 33% | [3]; [7] 6% | [3]; at 50.0 µM 47% | [4]; [7] 0% | [4]; [8] 49% | [4]; at 50.0 µM 9% | [5]; [7] 4% | [5]; at 50.0 µM 37.5% | [6]; [7] -4% | [6]; at 50.0 µM 44.1%
active: [1]; [8] 85% | [2]; [8] 88% | [3]; [8] 89% | [5]; [8] 87% | [6]; [8] 74%

ONC(=Nc1ccccc1)c1ccccc1
inactive: [1]; [7] -137% | [2]; [7] -42% | [2]; [8] 47% | [3]; [7] -55% | [4]; [7] -58% | [5]; [7] -66% | [5]; [8] 35% | [6]; [7] -120%
active: [1]; [8] 73% | [1]; at 50.0 µM 95.4% | [2]; at 50.0 µM 98.3% | [3]; [8] 78% | [3]; at 50.0 µM 96.3% | [4]; [8] 86% | [4]; at 50.0 µM 96.6% | [5]; at 50.0 µM 95.2% | [6]; [8] 75% | [6]; at 50.0 µM 97.9%

O=C1CSC(=S)N1Cc1ccncc1
inactive: [1]; [7] 2% | [1]; [8] 38% | [1]; at 50.0 µM 39.1% | [2]; [7] -14% | [2]; [8] 37% | [2]; at 50.0 µM 40.9% | [3]; [7] -8% | [3]; [8] 25% | [3]; at 50.0 µM 57.5% | [4]; [7] 24% | [4]; [8] 31% | [4]; at 50.0 µM 18.6% | [5]; [7] 12% | [5]; [8] 29% | [5]; at 50.0 µM 65.5% | [6]; [7] -16% | [6]; at 50.0 µM 39.3%
active: [6]; [8] 71%

CC(=O)Oc1ccc(/C=C2\N=C(c3ccccc3)OC2=O)c(OC(C)=O)c1
active: [1]; [8] 75% | [5]; [8] 79% | [6]; [8] 77%
inactive: [1]; [7] 4% | [1]; at 50.0 µM 15.3% | [2]; [7] 1% | [2]; [8] 55% | [2]; at 50.0 µM 4.25% | [3]; [7] -4% | [3]; [8] 36% | [3]; at 50.0 µM 10.8% | [4]; [7] 2% | [4]; [8] 37% | [4]; at 50.0 µM 25.8% | [5]; [7] -2% | [5]; at 50.0 µM 9.55% | [6]; [7] 0% | [6]; at 50.0 µM 1.05%

CCCCCCCCN(CCCCCCCC)CC(O)c1cc(OCC)nc2ccccc12 (stereo not given)
inactive: [1]; [7] 2% | [2]; [7] 4% | [3]; [7] 4% | [4]; [7] 3% | [5]; [7] 9% | [6]; [7] 9%
active: [1]; [8] 96% | [1]; at 50.0 µM 97.8% | [2]; [8] 97% | [2]; at 50.0 µM 97.7% | [3]; [8] 96% | [3]; at 50.0 µM 97.4% | [4]; [8] 96% | [4]; at 50.0 µM 93.5% | [5]; [8] 97% | [5]; at 50.0 µM 97.8% | [6]; [8] 95% | [6]; at 50.0 µM 96.8%

CN1c2ccccc2C(=O)NC1c1ccc([N+](=O)[O-])s1 (stereo not given)
active: [3]; at 50.0 µM 71.8% | [6]; at 50.0 µM 73.1%
inactive: [1]; [7] -9% | [1]; [8] 53% | [1]; at 50.0 µM 63.5% | [2]; [7] 7% | [2]; [8] 8% | [2]; at 50.0 µM 41% | [3]; [7] -19% | [3]; [8] 32% | [4]; [7] 11% | [4]; [8] 23% | [4]; at 50.0 µM 33.4% | [5]; [7] -47% | [5]; [8] 35% | [5]; at 50.0 µM 57% | [6]; [7] -22% | [6]; [8] 63%

O=C(Oc1ccccc1)C1CCCCC1C(=O)Oc1ccccc1 (stereo not given)
inactive: [1]; [7] -16% | [1]; [8] -12% | [1]; at 50.0 µM 39.2% | [2]; [7] -19% | [2]; [8] 10% | [2]; at 50.0 µM 26.4% | [3]; [7] -3% | [3]; [8] 5% | [3]; at 50.0 µM 30.4% | [4]; [7] 10% | [4]; [8] 33% | [4]; at 50.0 µM -2.35% | [5]; [7] -9% | [5]; [8] -5% | [5]; at 50.0 µM -4.5% | [6]; [7] -11% | [6]; [8] -6% | [6]; at 50.0 µM 31.8%

N[C@@H]1CCCC[C@@H]1N.O=C([O-])CN(CP(=O)([O-])[O-])CP(=O)([O-])[O-].[Pt+2]
active: [1]; [8] 89% | [1]; at 50.0 µM 99.5% | [2]; [8] 75% | [2]; at 50.0 µM 99.7% | [3]; [8] 88% | [3]; at 50.0 µM 99.5% | [4]; at 50.0 µM 98.3% | [5]; [8] 89% | [5]; at 50.0 µM 99.3% | [6]; [8] 77% | [6]; at 50.0 µM 99.5%
inactive: [1]; [7] -1% | [2]; [7] 6% | [3]; [7] 8% | [4]; [7] 3% | [4]; [8] 67% | [5]; [7] 5% | [6]; [7] -1%

OC(c1ccccc1)c1cccc(Br)c1 (stereo not given)
active: [1]; at 50.0 µM 76.5% | [2]; [8] 77% | [6]; [8] 77% | [6]; at 50.0 µM 87.2%
inactive: [1]; [7] -2% | [1]; [8] 67% | [2]; [7] -11% | [2]; at 50.0 µM 59.8% | [3]; [7] -13% | [3]; [8] 55% | [3]; at 50.0 µM 52.9% | [4]; [7] -1% | [4]; [8] 48% | [4]; at 50.0 µM 42.6% | [5]; [7] -3% | [5]; [8] 68% | [5]; at 50.0 µM 30.1% | [6]; [7] 14%
